Data published in PubChem BioAssay.
Activity calls are given as the source filed them. Unless noted, how the calls were made is not given here.

Columns and labels:
[1] = HepG2 liver cancer cell viability effects, profiling panel, resazurin fluorescence, 24 h, PK04 Diversity Set (AID 1172); settings: higher = more signal
[2] = basal S. cerevisiae growth modulation, no modifier, primary screen, OD600, strain BY4716, 24 h, basal condition (AID 1173); settings: OD600, 24 h, higher = more signal, called active from +8 up or from −8 down
[3] = MM1S myeloma cell viability, profiling panel, resazurin fluorescence, basal, 24 h, PK04 Diversity Set (AID 1174); settings: higher = more signal, called active from +8 up or from −8 down;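 further: MM1S multiple myeloma cell line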
[4] = biological target: Dihydroorotate dehydrogenase (quinone), mitochondrial (Plasmodium falciparum (isolate 3D7)) (UniProt Q08210); assay: PfDHODH enzyme inhibitors, primary screen, biochemical, C-terminal His tag, absorbance 600 nm (AID 1175); settings: DCIP absorbance 600 nm, higher = more signal, called active from +8 up or from −8 down;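 further: recombinant parasite enzyme with a five histidine tag at its C terminus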
[5] = P. aeruginosa biofilm formation inhibitors, primary screen, strain PAO1, LB-PBS medium, absorbance 600 nm (AID 1176); settings: P. aeruginosa PAO1 growth/biofilm, A600, 12 h; higher = more signal
[6] = S. cerevisiae RM11-1a growth modifiers, primary screen, strain RM11-1a, OD600, basal, 24 h (AID 1177); settings: OD600, 24 h, higher = more signal, called active from +8 up or from −8 down;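 further: cultures grown under basal conditions with no added stressor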
[7] = E. coli acrAB mutant growth effects, primary screen, E. coli filamentation inducers, strain DRC39, OD650, 24 h (AID 1178); settings: higher = more signal, called active from +8 up or from −8 down;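 further: growth measured as culture turbidity by optical density at 650 nm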
[8] = E. coli acrAB mutant growth effects, primary screen, E. coli filamentation inducers, strain DRC39, OD650, 48 h (AID 1179);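 further: screen aims at cell division blockers that make cells filament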; settings: E. coli DRC39 delta-acrAB growth, higher = more signal, called active from +8 up or from −8 down
[9] = RPMI8226 myeloma cell viability, profiling panel, resazurin fluorescence, basal, 24 h, PK04 Diversity Set (AID 1180); settings: higher = more signal;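 further: RPMI8826 multiple myeloma cell line at 5000 cells per well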
[10] = biological target: E3 ubiquitin-protein ligase XIAP (Homo sapiens) (UniProt P98170); assay: XIAP binders, primary screen, biophysical, small-molecule microarray, fluorescence 635 nm (AID 1181); settings: small-molecule microarray binding, higher = more signal;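 further: score merges 667 nm emission and signal to noise over triplicate slides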
[11] = test system: XIP peptide (Xip251-270) binding; assay: small-molecule binders of XIP peptide, primary screen, biochemical, small-molecule microarray, fluorescence 635/667 nm, 0.1 µg/mL protein (AID 1182); settings: fluorescent protein binding, 635 nm, higher = more signal, called active from +8 up or from −8 down
XIP peptide (Xip251-270) = assay: small-molecule binders of XIP peptide, primary screen, biochemical, small-molecule microarray, fluorescence 635/667 nm, 0.5 µg/mL protein (AID 1183); settings: small-molecule microarray binding, fluorescence 635 nm; higher = more signal
[12] = Plasmodium falciparum growth inhibition, primary screen, strain 3D7, DAPI fluorescence, 100 nL (AID 1184);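 further: parasites grown inside human red blood cells in medium with human serum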; settings: P. falciparum 3D7 growth, 3 d, higher = more signal
[13] = biological target: Homeobox protein Hox-A13 (Mus musculus) (UniProt Q62424); assay: inhibitors of HoxA13-DNA binding, primary screen, biochemical, fluorescence polarization, labeled oligonucleotide (AID 1185); settings: 15 min, higher = more signal, called active from +8 up or from −8 down
[14] = inhibitors of hydroxyurea-induced Chk1 phosphorylation, primary screen, imaging, HeLa, phospho-Chk1 antibody, percent positive cells (AID 1186); settings: hydroxyurea-induced phospho-Chk1 immunofluorescence imaging, higher = more signal
[15] = inhibitors of hydroxyurea-induced Chk1 phosphorylation, primary screen, imaging, HeLa, phospho-Chk1 nuclear intensity (AID 1187); settings: hydroxyurea-induced phospho-Chk1 immunofluorescence imaging, higher = more signal

Chain of E3 ubiquitin-protein ligase XIAP (Homo sapiens) (P98170 whole entry, looked up): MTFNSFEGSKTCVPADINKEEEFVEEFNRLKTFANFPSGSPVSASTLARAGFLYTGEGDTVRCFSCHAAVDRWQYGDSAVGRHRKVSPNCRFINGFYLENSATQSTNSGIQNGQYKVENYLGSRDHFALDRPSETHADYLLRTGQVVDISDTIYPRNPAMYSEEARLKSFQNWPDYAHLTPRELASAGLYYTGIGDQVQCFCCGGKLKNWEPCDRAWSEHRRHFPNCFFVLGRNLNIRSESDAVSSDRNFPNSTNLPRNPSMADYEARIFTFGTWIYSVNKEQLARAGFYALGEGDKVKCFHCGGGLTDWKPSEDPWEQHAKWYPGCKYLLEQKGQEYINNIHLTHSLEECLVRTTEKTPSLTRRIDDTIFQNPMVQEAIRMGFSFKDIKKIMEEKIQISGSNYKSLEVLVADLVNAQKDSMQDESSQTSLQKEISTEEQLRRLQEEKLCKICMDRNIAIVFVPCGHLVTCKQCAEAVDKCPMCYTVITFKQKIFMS
Chain of Dihydroorotate dehydrogenase (quinone), mitochondrial (Plasmodium falciparum (isolate 3D7)) (Q08210 whole entry, looked up): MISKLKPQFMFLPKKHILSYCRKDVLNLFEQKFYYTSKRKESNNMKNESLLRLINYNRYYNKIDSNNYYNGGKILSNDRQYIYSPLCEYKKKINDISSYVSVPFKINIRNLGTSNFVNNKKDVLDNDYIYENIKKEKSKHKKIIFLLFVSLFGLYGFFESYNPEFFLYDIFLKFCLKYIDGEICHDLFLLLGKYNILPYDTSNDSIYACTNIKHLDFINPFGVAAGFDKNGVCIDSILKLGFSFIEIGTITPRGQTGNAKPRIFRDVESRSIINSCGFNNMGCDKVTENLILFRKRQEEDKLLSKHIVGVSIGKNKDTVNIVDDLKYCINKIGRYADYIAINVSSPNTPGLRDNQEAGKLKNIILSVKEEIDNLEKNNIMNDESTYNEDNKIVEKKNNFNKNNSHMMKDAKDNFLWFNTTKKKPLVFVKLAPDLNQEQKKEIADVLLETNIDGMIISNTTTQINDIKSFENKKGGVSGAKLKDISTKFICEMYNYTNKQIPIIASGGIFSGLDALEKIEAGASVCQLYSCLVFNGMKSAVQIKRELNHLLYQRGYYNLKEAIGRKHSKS
Chain of Homeobox protein Hox-A13 (Mus musculus) (Q62424 whole entry, looked up): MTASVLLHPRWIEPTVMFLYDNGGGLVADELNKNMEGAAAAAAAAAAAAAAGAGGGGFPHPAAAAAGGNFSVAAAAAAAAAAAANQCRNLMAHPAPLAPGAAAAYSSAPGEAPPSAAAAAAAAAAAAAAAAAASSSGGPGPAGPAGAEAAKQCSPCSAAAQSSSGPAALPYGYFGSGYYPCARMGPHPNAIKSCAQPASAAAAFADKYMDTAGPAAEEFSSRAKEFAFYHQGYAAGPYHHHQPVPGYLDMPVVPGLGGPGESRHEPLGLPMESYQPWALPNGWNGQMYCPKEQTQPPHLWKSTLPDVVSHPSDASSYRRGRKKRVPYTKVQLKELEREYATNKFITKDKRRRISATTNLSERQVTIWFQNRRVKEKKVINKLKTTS

SMILES | z-score [1] | z-score [2] | z-score [3] | composite z-score [4] | z-score [5] | z-score [6] | z-score [7] | z-score [8] | z-score [9] | composite z-score [10] | composite z-score [11] | composite z-score (XIP peptide (Xip251-270)) | z-score [12] | z-score [13] | z-score [14] | z-score [15]
O=C1N(Cc2ccccc2)c2ccccc2C[C@@]12COC(c1ccc(OCCCO)cc1)=N2 | 0.792 | -0.248 (inactive) | -1.61 (inactive) | 0.0144 (inactive) | 1.39 (inactive) | 0.903 (inactive) | 1.17 (inactive) | -0.187 (inactive) | 0.712 | 0.0578 | 1.45 (inactive) | 0.308 | -2.23 | -5.21 (inactive) | 0.0438 (inactive) | 0.311 (inactive)
CCCCC(O)C1C=CC2C(=O)N(c3ccccc3)C(=O)C2N1Nc1ccccc1 (centres undefined) | 0.281 | -1.67 (inactive) | -0.125 (inactive) | 0.477 (inactive) | -0.0625 (inactive) | 0.632 (inactive) | -0.407 (inactive) | 0.483 (inactive) | -0.0096 | 0.366 | 0.145 (inactive) | 0.137 | -0.0871 | -4.11 (inactive) | 0.385 (inactive) | 0.283 (inactive)
CCOC(=O)C[C@H]1[C@H](OC(=O)c2ccccc2-c2ccccc2)[C@@H](NC(=O)c2ccc3ccccc3c2)c2cc(OCCCO)ccc2N1C(=O)Cc1ccc(OC)cc1 | -0.397 | 0.118 (inactive) | -0.142 (inactive) | -0.0597 (inactive) | -0.283 (inactive) | -0.899 (inactive) | -0.516 (inactive) | -0.404 (inactive) | -0.0439 | 0.0711 | 0.882 (inactive) | -0.47 | 0.0063 | -2.79 (inactive) | -0.242 (inactive) | -0.189 (inactive)
NC(=O)N1C(=O)C2C(C1=O)C1C=C(CCCO)C2C(c2ccc(CN3CCCC3)cc2)N1Cc1cc2c(cc1Br)OCO2 (centres undefined) | -0.766 | -0.222 (inactive) | -1.29 (inactive) | 0.0032 (inactive) | 0.792 (inactive) | -0.572 (inactive) | -0.672 (inactive) | -0.299 (inactive) | -1.5 | 0.0251 | 0.224 (inactive) | -0.0073 | -0.459 | -4.36 (inactive) | 0.504 (inactive) | 0.519 (inactive)
C=C(CCCC)C(=O)CC[C@@H](OC(=O)c1ccccc1-c1ccccc1C(=O)O)c1ccccc1OCCO | -0.174 | -2.49 (inactive) | -0.608 (inactive) | -1.35 (inactive) | 0.118 (inactive) | -1.61 (inactive) | 0.625 (inactive) | 0.403 (inactive) | -1.49 | 0.269 | 0.721 (inactive) | 0.145 | -2.92 | -6.26 (inactive) | 0.779 (inactive) | 1.38 (inactive)
COCC(=C=CC[C@H](O)c1ccccc1OCCO)C[C@H](O)COCc1ccccc1 | 0.0129 | -2.91 (inactive) | 0.442 (inactive) | -2.21 (inactive) | -0.566 (inactive) | -0.482 (inactive) | -0.348 (inactive) | -0.456 (inactive) | 0.623 | 0.151 | 0.195 (inactive) | 0.148 | -1.77 | -4.37 (inactive) | 0.141 (inactive) | 0.058 (inactive)
COCCCNC(=O)[C@@]1(Sc2ccc(C)cc2)CC(=O)N(Cc2ccccc2C(F)(F)F)[C@@H]1c1ccc(CO)cc1I | -1.07 | -2.19 (inactive) | -2.56 (inactive) | 0.0681 (inactive) | 0.0993 (inactive) | -1.2 (inactive) | -0.473 (inactive) | 0.0799 (inactive) | -2.75 | 0.419 | 0.814 (inactive) | -0.251 | -0.284 | -2.03 (inactive) | 0.26 (inactive) | 0.204 (inactive)
CN(C)CCCC[C@@H]1NC(=O)[C@H]2C[C@@H](C(=O)O)[C@@H](c3ccc(O)cc3)N2C1=O | -0.401 | -1.23 (inactive) | 0.41 (inactive) | -0.676 (inactive) | 1.5 (inactive) | -0.304 (inactive) | 0.679 (inactive) | -0.454 (inactive) | -0.34 | 2.02 | 3.67 (inactive) | 0.843 | -0.947 | -1.63 (inactive) | 0.7 (inactive) | 0.571 (inactive)
O=C1O[C@H](Cc2ccccc2)[C@@H]2[C@H]3C=CCCC=C3CN2[C@H]1Cc1ccc(O)cc1 | 1.28 | -2.92 (inactive) | 0.303 (inactive) | -0.259 (inactive) | 0.118 (inactive) | -0.0533 (inactive) | 0.616 (inactive) | 0.746 (inactive) | -0.095 | 0.269 | 0.127 (inactive) | -0.61 | -0.947 | -9.53 (active) | 0.167 (inactive) | -0.122 (inactive)
COC(=O)[C@@]1(Cc2ccc(F)cc2)[C@H]2c3cc(C(=O)N(C)C)n(C)c3C[C@H]2CN1C(=O)c1ccccc1 | -0.476 | 0.109 (inactive) | -0.911 (inactive) | 0.0197 (inactive) | 0.026 (inactive) | 0.626 (inactive) | -0.657 (inactive) | -0.705 (inactive) | -0.521 | 0.147 | -0.0622 (inactive) | -0.153 | 0.386 | -7.29 (inactive) | 0.707 (inactive) | 0.633 (inactive)
COC(=O)[C@@]1(Cc2ccccc2)[C@H]2c3cc(C(=O)N(C)C)n(CCO)c3C[C@H]2CN1C(=O)c1ccccc1 | -0.546 | 1.24 (inactive) | -1.28 (inactive) | 0.0058 (inactive) | 0.274 (inactive) | 0.329 (inactive) | -0.751 (inactive) | -0.217 (inactive) | -1.11 | -0.0152 | 1.42 (inactive) | 0.182 | 1.1 | -3.87 (inactive) | 0.736 (inactive) | 0.491 (inactive)
CC=CC(O)C1C=CC2C(=O)NC(=O)C2N1Nc1ccc(Cl)cc1Cl (centres undefined) | -1.2 | -11.4 (active) | -1.53 (inactive) | 0.733 (inactive) | 0.723 (inactive) | 1.52 (inactive) | -0.427 (inactive) | -0.356 (inactive) | -1.68 | -0.113 | -0.223 (inactive) | -0.186 | 0.179 | -3.78 (inactive) | 1.3 (inactive) | 1.22 (inactive)
CCCC#C[Si](O[C@H](CC)c1cn(Cc2ccccc2)nn1)(C(C)C)C(C)C | -0.394 | -14.2 (active) | -1.05 (inactive) | -0.205 (inactive) | 0.0763 (inactive) | -0.0787 (inactive) | -0.393 (inactive) | -0.195 (inactive) | -0.754 | -0.173 | -0.249 (inactive) | 0.598 | 0.0331 | -0.88 (inactive) | -0.074 (inactive) | 0.0744 (inactive)
[N-]=[N+]=Nc1ccccc1[C@@H]1OC(c2ccc(OCCCO)cc2)=N[C@]1(Cc1ccccc1)C(=O)NCCN1CCOCC1 | -0.158 | -2.57 (inactive) | -1.37 (inactive) | 0.417 (inactive) | -0.441 (inactive) | -0.158 (inactive) | 0.826 (inactive) | -0.382 (inactive) | -1.73 | -0.0663 | 0.764 (inactive) | 0.441 | -2.65 | -3.81 (inactive) | -0.437 (inactive) | -0.456 (inactive)
COCCOC(=O)N1C(=O)[C@@]2(c3ccccc31)[C@H](c1ccc(O)cc1)N1[C@H](c3ccccc3)[C@H](c3ccccc3)OC(=O)[C@H]1[C@@H]2C(=O)N1CCCCCCC1 | 0.0454 | -0.712 (inactive) | 0.0065 (inactive) | 0.161 (inactive) | 1.57 (inactive) | -0.122 (inactive) | -0.391 (inactive) | -1.88 (inactive) | 0.248 | 0.587 | 4.66 (inactive) | 0.91 | -1.01 | 0.899 (inactive) | -0.0437 (inactive) | 0.157 (inactive)
C[C@@H]1ON(c2ccccc2)[C@H](c2ccccc2)[C@H]1C(=O)O | 0.0656 | 0.0157 (inactive) | -0.0211 (inactive) | 0.341 (inactive) | 0.188 (inactive) | 0.058 (inactive) | -0.636 (inactive) | -1.02 (inactive) | 0.481 | -0.0343 | -0.117 (inactive) | 0.0627 | -0.413 | -0.711 (inactive) | 0.0099 (inactive) | 0.203 (inactive)
CO[C@H]1O[C@H](CO)[C@@H](OC(=O)Nc2ccccc2)[C@H](OC(=O)Nc2ccccc2)[C@H]1OC(=O)Nc1ccccc1 | -1.08 | 0.0367 (inactive) | -2.78 (inactive) | 1.02 (inactive) | -0.317 (inactive) | 1.84 (inactive) | 1.48 (inactive) | 0.536 (inactive) | -1.95 | -0.0125 | 0.142 (inactive) | 0.69 | -2.51 | -6.21 (inactive) | -0.0874 (inactive) | 0.511 (inactive)
COc1ccccc1CN1C(=O)c2ccccc2[C@](Cc2ccccc2I)(C(=O)NCC(C)C)[C@@H]1c1ccc(CO)cc1 | 0.52 | -0.441 (inactive) | 0.916 (inactive) | 0.133 (inactive) | 0.251 (inactive) | -0.337 (inactive) | 1.05 (inactive) | 1.29 (inactive) | 1.11 | -0.02 | 0.935 (inactive) | 0.932 | -0.409 | -3.82 (inactive) | -0.287 (inactive) | -0.208 (inactive)
C=C(CCCC)/C(=C/C[C@H](OC(=O)c1ccncc1)c1ccccc1OCCO)c1cc(C(=O)OC)ccc1OC | -0.345 | 0.431 (inactive) | 0.531 (inactive) | -1.36 (inactive) | 0.297 (inactive) | -0.3 (inactive) | 0.128 (inactive) | 0.0401 (inactive) | 1.09 | -0.184 | 0.578 (inactive) | 0.0792 | -3.07 | -4.22 (inactive) | -1.15 (inactive) | -0.733 (inactive)
